Structures are written as SMILES. The whole screen tested about 370,000 compounds, of which about 4,700 (1.3%) were called active. This is one part of a sample in which actives are shown more often than they occur. Unmarked numbers belong to inactive results.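 How the source made its calls: active means inhibition above the plate cutoff, the mean of all test compounds on that plate plus 3 SD (cut at about 35% in these data); inactive means the rest.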

In PubChem BioAssay AID651821 (The Scripps Research Institute Molecular Screening Center, 2012) one finds inhibition data, which are given here for 84 molecules.

This assay in a line: small molecules binding CAG repeat RNA – biochemical, fluorescence, primary screen (AID 651821).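 Further: 0% = DMSO alone and 100% = 100 µM mitoxantrone as full dye displacement; higher means more dye released from RNA so lower well fluorescence.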 As to conditions: r(CAG) RNA repeat, TO-PRO-1 dye displacement fluorescence; at 3 µM; active compounds read high.
Turning to `C[C@H](C(=O)N(C)c1ccccc1)[C@@H](O)c1ccc(Cl)cc1`, the inhibition is -1.76%.

In the case of `Cc1cc(C(=O)N/N=C/c2ccc(O)c([N+](=O)[O-])c2)c(C)n1-c1ccc(F)cc1`, the inhibition is 40.9% (active).

Regarding `CCCn1c(C)cc(-c2csc(NC(=O)CCc3nc4ccccc4c(=O)[nH]3)n2)c1C`, the inhibition is 24.8%.

Regarding `Nc1ncnc2c1ncn2[C@@H]1O[C@H](C(=O)N[C@@H](CCc2ccccc2)C(=O)NCC(=O)N2CCOCC2)[C@@H](O)[C@H]1O`, the inhibition is 4.42%.

As to `Cc1ccc(Nc2nc(CSc3nnnn3-c3ccccc3)cc(=O)[nH]2)cc1`, the inhibition is 46.6% (active).

Turning to `CSCCC1NC2(C(=O)Nc3ccc(Cl)cc32)[C@@H]2C(=O)N(C3CCCC3)C(=O)[C@H]12` (some centres undefined), the inhibition is -2.44%.

Consider `Cc1nc2ccc(C(=O)N3CCN(C(=O)C(C)(C)C)CC3)cc2n1C1CCCC1`, for which the inhibition was 0.89%.

Turning to `Clc1cccc2c1C1CC2CCN1Cc1ccccc1` (centres undefined), the inhibition was 1.58%.

Consider `CC1CCCCN1S(=O)(=O)c1ccc(S(=O)(=O)N(CC(=O)Nc2ccccc2)Cc2cccs2)cc1` (centres undefined), for which the inhibition is 2.51%.

Consider `CC(=O)c1ccc(Nc2nc(C(N)c3ccccc3)cs2)cc1` (centres undefined), for which the inhibition was 6.98%.

On to `COC(=O)c1ccc(CN2C(=O)[C@]3(OCCC=C[C@H]3C)c3c(Br)cccc32)cc1`, for which the inhibition is 0.13%.

As for `CCOC(=O)[C@]12CCCC3=C1N(CCC3)C(=O)[C@@H](CC(=O)N1CCSCC1)C2`, the inhibition is -0.18%.

With `Cc1ccc(CN2CCCCC(NC(=O)C3CCCCC3)C2=O)cc1` (centres undefined), the inhibition was -0.58%.

As to `C[C@@H](NC(=O)c1ccccc1OCC(=O)Nc1ccc(I)cc1)C(=O)N(C)Cc1ccccc1`, the inhibition is 5.02%.

Consider `O=C(NCC1(N2CCCCC2)CCCCC1)c1cccc(S(=O)(=O)Nc2ccccc2Cl)c1`, for which the inhibition was 16.6%.

For `Cc1ccc(-n2c(SCC(=O)Nc3ccc4c(c3)OCO4)nnc2-c2ccccn2)cc1`, the inhibition was -1.61%.

For `O=C(Nc1cccc(Cl)c1)OC1CC2CC1[C@H]1CCCCN1[C@H]2Cc1ccccc1` (some centres undefined), the inhibition was 7.48%.

`Cc1noc(NS(=O)(=O)c2ccc(NC(=O)C34CCC(CC3)C4)cc2)c1C`: the inhibition is 2.57%.

Consider `C[C@@H]1CN([C@H](C)CO)S(=O)(=O)c2ccc(C#C[C@@H](C)O)cc2O[C@@H]1CN(C)Cc1ccc(-c2ccccc2)cc1`, for which the inhibition was 4.36%.

In the case of `CC1CCCN(S(=O)(=O)c2ccc(C(=O)Nc3nnc(-c4ccncc4)o3)cc2)C1` (centres undefined), the inhibition is 35% (active).

Take `O=C(CSc1nnc(COc2ccccc2)n1-c1ccc(Cl)cc1)Nc1ccc2c(c1)OCO2`: the inhibition was 5.42%.

Regarding `O=C(CSc1nc2ccccc2n1Cc1ccccc1)NNC(=S)Nc1ccccc1`, the inhibition is 31.7%.

Consider `CCN(C(=O)[C@@H](C1CC1)[C@@H](O)c1ccc2ccccc2c1)c1ccccc1`, for which the inhibition is -1.86%.

In the case of `CCc1nnc(NS(=O)(=O)c2ccc(NC(=S)NC(=O)c3cccs3)cc2)s1`, the inhibition was 59% (active).

Consider `CCC(=O)OCCCN1C(=O)CCC12CCC(c1ccccc1)CC2` (centres undefined), for which the inhibition is -0.66%.

Turning to `CCOC(=O)c1c(NC(=O)C2CC=CCC2C(=O)O)sc(C)c1CC` (centres undefined), the inhibition was 34.6% (active).

As to `Cc1cccc(C)c1NC(=O)C(c1cccc2ccccc12)n1c(=O)c(-c2ccco2)nc2ccccc21` (centres undefined), the inhibition was 43.8% (active).

On to `COCCNc1cc(NCCOC)c([N+](=O)[O-])cc1[N+](=O)[O-]`, for which the inhibition is 1.02%.

For the molecule `CCOC(=O)C1=C(C(=O)OCC)C2N(Cc3ccc(C#N)cc3)c3ccccc3[C@@]23C[C@@H](C(=O)OC)N(S(=O)(=O)c2ccc(F)cc2)C3=N1` (some centres undefined), the inhibition was 15.6%.

Turning to `O=C(CN1CCCc2ccccc21)NCc1ccc(F)cc1`, the inhibition was 5.24%.

For the molecule `O=C(Nc1nc(-c2ccco2)c(-c2ccco2)s1)c1ccco1`, the inhibition was 70.5% (active).

For the molecule `Nn1c(SCC(=O)Nc2cccc3ccccc23)nnc1-c1cc(-c2ccc(F)cc2)n[nH]1`, the inhibition was 9.39%.

As for `COC(=O)[C@H](CC(C)C)NS(=O)(=O)c1c(F)cccc1F`, the inhibition was 0.25%.

On to `COC(=O)N1Cc2ccnnc2CC1c1ccccc1Br` (centres undefined), for which the inhibition was 3.21%.

Turning to `O=C(N/N=C/c1cc(Cl)cc([N+](=O)[O-])c1O)C(O)(c1ccccc1)c1ccccc1`, the inhibition was 75.8% (active).

As to `COc1cc(C(=O)Nn2c(CC(C)C)nc3ccccc3c2=O)cc(OC)c1OC`, the inhibition was -4.74%.

In the case of `Cc1c(C)c2c(OCC(=O)N[C@@H](C(=O)O)c3ccccc3)cc3c(c2oc1=O)CCC(C)(C)O3`, the inhibition was 41.1% (active).

With `O=C(O)/C(=C/c1cccnc1)NC(=O)c1ccccc1`, the inhibition is 1.01%.

For the molecule `COc1ccc(-n2c(COc3ccc(C)cc3)nnc2SCC(=O)Nc2ccc(Oc3ccccc3)cc2)cc1`, the inhibition is 5.38%.

Turning to `COc1cc(SC#N)ccc1N=Cc1c(C)[nH]n(-c2ccc(C)cc2)c1=O`, the inhibition is 6.39%.

In the case of `CCOc1ccc(OCCSc2nc3ccccc3n2CC(=O)O)cc1`, the inhibition is 7.86%.

Take `O=C(CCCN1C(=O)/C(=C\c2ccco2)SC1=S)Nc1cccc2ccccc12`: the inhibition is 40.1% (active).

As for `O=C(C=CC(=O)Nc1ccc(F)cc1F)Nc1ccc(F)cc1F`, the inhibition was 0.56%.

For `Cc1c(C(=O)CN2CCOCC2)[nH]c2ccccc12`, the inhibition is 1.32%.

As for `CC(=O)C1=C(C)N(Cc2ccc(Cl)cc2)C(=S)NC1c1ccc(F)cc1` (centres undefined), the inhibition is 5.48%.

On to `COc1ccc(Cn2cc(CN3[C@@H](CC(C)C)COc4cc(Br)ccc4S3(=O)=O)nn2)cc1`, for which the inhibition is 2.72%.

Take `COc1ccc(NS(=O)(=O)c2cc(C(=O)Nc3ccccc3C(=O)O)ccc2C)cc1`: the inhibition was 74.6% (active).

Turning to `C[C@H](C(=O)N(C)c1ccccc1)[C@@H](O)c1ccc2ccccc2c1`, the inhibition is 1.73%.

In the case of `COC(=O)[C@]12C[C@H](CC(=O)NCc3ccccc3)C(=O)N(CCC3=CCCCC3)C1=C[C@H](C(C)(C)C)O[C@@H]2C`, the inhibition was 1.7%.

On to `C[C@H](CO)N1C[C@H](C)[C@@H](CN(C)C(=O)Nc2ccccc2F)OCc2cn(nn2)CCCC1=O`, for which the inhibition is 0.24%.

Consider `Cc1ccc(-c2nc3c(C)cc(Br)cn3c2Cc2ccccc2)cc1`, for which the inhibition is 10.3%.

Regarding `CCOc1ccccc1NS(=O)(=O)c1c[nH]c(C(=O)OC)c1`, the inhibition was -0.7%.

With `C#Cc1ccc(NC(=O)C2(C)CCN2C(=O)Cc2ccc(-c3ccccc3)cc2)cc1` (centres undefined), the inhibition was 9.25%.

`O=C1CCCCC1C(=O)c1ccccc1` (centres undefined): the inhibition was -0.64%.

Take `O=C(CCl)NC1CCCCN(Cc2cccc(C(F)(F)F)c2)C1=O` (centres undefined): the inhibition was 1.48%.

`CC(=O)N(c1ccc2oc(=O)sc2c1)S(=O)(=O)c1ccc(C)cc1`: the inhibition is 42.4% (active).

As for `Cc1ccc(C2NC(C(=O)O)CS2)cc1` (centres undefined), the inhibition is 0.84%.

Turning to `COC(=O)c1cnn2c(C(F)(F)F)cc(-c3ccco3)nc12`, the inhibition is 10.2%.

Turning to `COc1ccc(N2CCN(CCNS(=O)(=O)c3ccc(C(C)(C)C)cc3)CC2)cc1`, the inhibition is -0.11%.

With `O=C(Nc1cccc(F)c1)c1coc(=O)c(Br)c1`, the inhibition was 1.62%.

Consider `Cc1nc(C)c(-c2nnc(-c3cccc(S(=O)(=O)N(C)C)c3)o2)cc1C(=O)NN`, for which the inhibition was 10.6%.

As for `Cc1cc(=O)[nH]c(SCC(=O)Nc2ccc(F)cc2F)n1`, the inhibition was 7.71%.

Consider `COc1ccc(C(CNC(=O)c2ccc(S(=O)(=O)Nc3ccccc3C)cc2)N2CCOCC2)cc1` (centres undefined), for which the inhibition is -3.71%.

Take `O=c1oc(-c2ccccc2NS(=O)(=O)c2ccc(Cl)cc2)nc2ccccc12`: the inhibition is 39.1% (active).

Take `CC1(C(=O)NS(=O)(=O)c2ccc(C#N)cc2)CCN1C(=O)CC1CCCC1` (centres undefined): the inhibition is 1.94%.

Take `COC(=O)C1=C(C)N(Cc2ccc(C(F)(F)F)cc2)C(=NCc2ccccc2)NC1c1ccccc1C(F)(F)F` (centres undefined): the inhibition is 1.95%.

Consider `CN(C)CCCCCN(C)Cc1cc2ccccc2o1`, for which the inhibition is -1.3%.

As to `CC1(C(=O)NS(=O)(=O)Cc2cccc(Cl)c2)CCN1C(=O)Cc1ccccc1` (centres undefined), the inhibition was 12.6%.

Take `C[C@H](O)[C@@H]1CN2CCc3ccc(-c4ccc5c(c4)OCO5)cc3[C@@H]2C[C@@H]1N(C)C(=O)C1CCCCC1`: the inhibition was 6.89%.

In the case of `Cc1cc(/C=N/Nc2ccc([N+](=O)[O-])cn2)c(C)n1-c1cccc(C(=O)O)c1`, the inhibition is 47.8% (active).

Turning to `O=C(Nc1cccc(F)c1)N1C2CCC1CC(O)(c1cccnc1)C2` (centres undefined), the inhibition is -2.98%.

Take `Cc1cccc(C)c1NC(=O)C(c1ccc(C(F)(F)F)cc1)n1c(=O)c(-c2ccco2)nc2ccccc21` (centres undefined): the inhibition was 34.8% (active).

With `Cc1ccc2nc(-c3ccc(CN4CCC(n5cc(-c6ccccc6)[nH]c5=O)CC4)cc3)c(-c3ccccc3)nc2c1`, the inhibition was 9.33%.

Turning to `Cc1ccc(C)c(-n2c(SCC(=O)O)nc3sc4c(c3c2=O)CCCC4)c1`, the inhibition is 27.1%.

As to `C/C(=N/OC(=O)c1ccc(Br)cc1)c1ccc(C)cc1`, the inhibition is -2.66%.

With `Cc1ccc(-c2csc(NCCc3nc4cc(Cl)c(Cl)cc4n3CCOCCO)n2)cc1`, the inhibition is 17.1%.

As to `COc1ccc(Cl)cc1-n1c(=S)sc2c(=O)n(-c3ccc(F)cc3)c(SCC(=O)O)nc21`, the inhibition is 40.9% (active).

Consider `COc1ccc(/C=C(/NC(=O)c2ccccc2)C(=O)Nc2cccc(C(=O)O)c2)cc1`, for which the inhibition is 6.11%.

For `CC(C)c1ccc(N2CC(C(=O)Nc3nccs3)CC2=O)cc1` (centres undefined), the inhibition is 0.86%.

With `CCN=C1SC(CC(=O)Nc2ccc(C)cc2)C(=O)N1CC` (centres undefined), the inhibition is -2.97%.

As for `Nc1nc(CSc2nnnn2-c2ccccc2)nc(Nc2ccccc2)n1`, the inhibition was 7.48%.

Turning to `CC[C@@H](CCC(=O)N(c1ccccc1)c1ccccc1)C1CC1`, the inhibition was 1.63%.

For the molecule `Cc1cc(NS(=O)(=O)c2ccccc2)no1`, the inhibition is -0.66%.

Turning to `COC(=O)c1ccc(C(NC(=O)OCc2ccccc2)/C(F)=C/[C@@H](C)C(=O)O)cc1` (some centres undefined), the inhibition is 7.38%.
